# Test results as given in PubChem BioAssay AID1645882 (National Center for Advancing Translational Sciences (NCATS), 2021).
# The whole screen tested about 16,000 compounds, of which about 120 (0.75%) were called active. Roughly 4% stayed inconclusive and do not appear here. The call rests on the fitted dose curve; in most records, active means well fitted inhibition curve with a large enough effect; inconclusive means small, poorly fitted or top-dose-only effect; inactive means no such curve, though single readings can be large or run the other way. The entries come from a sample that favours actives as a whole. Where a call stands in place of a potency, no number is given. Where a structure was tested more than once in an assay, its records may differ in their call.
# Molecular target: Rap guanine nucleotide exchange factor 3 (Homo sapiens) (UniProt O95398)
# Assay: Validation qHTS for antagonist of cAMP-regulated guanine nucleotide exchange factor 3 (EPAC1); further: nearly all actives have a fitted effect of over 75% in size
# Conditions: EPAC1 Rap1B-BODIPY-GDP exchange, fluorescence; series mostly up to 150 µM
# Source text: Assay Provider (PI): Xiaodong Cheng Ph.D.
# The University of Texas Medical Branch, […], TX
# In multi-cellular eukaryotic organisms, the effects of cAMP are transduced by two ubiquitously-expressed intracellular cAMP receptors, the classic protein kinase A/cAMP-dependent protein kinase (PKA/cAPK) and the more recently discovered exchange protein directly activated by cAMP/cAMP-regulated guanine nucleotide exchange factor (EPAC/cAMP-GEF). Both PKA and EPAC are ubiquitously expressed in all tissues, and an increase in intracellular cAMP levels will lead to the activation of both PKA and EPAC. Therefore, careful dissections of the individual role and relative contribution of EPAC and PKA within the overall cAMP signaling in various model systems are critical for further elucidating the mechanism of cAMP signaling. To date no EPAC-specific antagonists and agonist, as well as isoform-specific agonists have been reported, and developing EPAC-specific pharmacological probes to determine the physiological functions that EPAC play in the overall cAMP-mediated signaling remains a major challenge within the research field. Furthermore, identified regulators of EPAC may lead to new mechanism-based therapeutic strategies specifically targeting the EPAC / cAMP-signaling components as EPAC has been implicated to play important roles in major human pathological conditions such as diabetes, heart disease, and cancer.
# This qHTS will be used to screen the Molecular Libraries Small Molecule Repository (MLSMR) as a concentration-titration series using the NCGC unique quantitative screening (qHTS) platform to find activators for EPAC1. In addition, this assay will also be used as a counterscreen for the EPAC2 qHTS. This fluorescent based assay is developed and validated for EPAC1 that measures exchange using EPAC effector Rap1 complex with BODIPY-GDP, a GDP analog with a tethered fluorophores. Activators are identified by monitoring the change in fluorescence signal as the exchanged free BODIPY-GDP has a reduced fluorescence compared to Rap1-bound BODIPY-GDP. Increase in signal (activation) is the desired outcome for the EPAC1 agonist while no activity in this assay is desired for the EPAC2 agonist counterscreen.
# [1] de Rooij, J., Zwartkruis, F. J., Verheijen, M. H., Cool, R. H., Nijman, S. M., Wittinghofer, A., and Bos, J.L. (1998) Nature 396, 474-477.
# Briefly, three uL of reagents (100 nM EPAC1, 250 nM RAP1B-BODIPY-GDP, 50 uM GDP) were dispensed into a 1536-well Greiner black solid-bottom medium binding assay plate. Controls and test compounds (23 nL) were transferred to the plate via a Kalypsys pin tool equipped with a 1536-pin array. The plates were centrifuged at 1,000 rpm for 15 seconds followed by 5 minute incubation at room temperature. The assay plates were read at 5 minute intervals for 30 minutes in the ViewLux plate reader using 480nm excitation and 540nm emission filters. The results were normalized to the […] positive control ATA and DMSO.
# Potency means the concentration at half of the fitted maximal effect.
# Chain of Rap guanine nucleotide exchange factor 3 (Homo sapiens) (O95398 whole entry, looked up): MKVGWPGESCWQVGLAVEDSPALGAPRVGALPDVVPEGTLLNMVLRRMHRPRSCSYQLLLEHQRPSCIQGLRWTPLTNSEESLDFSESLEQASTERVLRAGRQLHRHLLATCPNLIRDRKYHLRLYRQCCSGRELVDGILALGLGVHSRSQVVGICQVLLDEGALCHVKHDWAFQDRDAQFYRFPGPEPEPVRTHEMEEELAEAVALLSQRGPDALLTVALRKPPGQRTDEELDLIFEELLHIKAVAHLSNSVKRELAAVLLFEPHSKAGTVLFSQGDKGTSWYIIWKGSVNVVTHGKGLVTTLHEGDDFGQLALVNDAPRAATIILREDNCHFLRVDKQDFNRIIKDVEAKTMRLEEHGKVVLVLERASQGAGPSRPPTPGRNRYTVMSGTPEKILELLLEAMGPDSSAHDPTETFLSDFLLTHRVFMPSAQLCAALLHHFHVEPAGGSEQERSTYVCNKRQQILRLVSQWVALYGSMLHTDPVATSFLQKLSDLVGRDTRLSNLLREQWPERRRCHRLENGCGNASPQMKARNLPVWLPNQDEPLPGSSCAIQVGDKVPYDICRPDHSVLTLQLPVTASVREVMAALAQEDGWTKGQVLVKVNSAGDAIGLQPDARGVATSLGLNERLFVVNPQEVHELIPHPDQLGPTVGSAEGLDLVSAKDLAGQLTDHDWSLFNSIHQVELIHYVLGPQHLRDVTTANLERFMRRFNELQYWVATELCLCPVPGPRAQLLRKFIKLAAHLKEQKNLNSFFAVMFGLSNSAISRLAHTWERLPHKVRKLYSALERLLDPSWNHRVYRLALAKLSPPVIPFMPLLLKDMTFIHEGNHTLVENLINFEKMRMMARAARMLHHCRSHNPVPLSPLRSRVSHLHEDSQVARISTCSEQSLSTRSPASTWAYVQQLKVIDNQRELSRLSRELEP
Structure (SMILES),Potency,"activity change, negative = inhibition"
C[C@@]12CCC(O)C[C@H]1CCC1C2CC[C@]2(C)C(=O)CCC12 (stereo not given in full),inactive,–
COc1c2c(c(CC=C(C)C)c3oc(=O)c(-c4ccc(O)cc4)c(O)c13)OC(C)(C)C=C2,inactive,–
CN(C)C1C(=O)C(C(N)=O)=C(O)[C@@]2(O)C(=O)C3=C(O)c4c(O)cccc4[C@](C)(O)C3C(O)C12 (stereo not given in full),inactive,–
COC(=O)/C(C)=C\CC12OC(C)(C)C3CC(C=C4C(=O)c5c(OC)c6c(c(CC=C(C)C)c5OC431)OC(C)(CCC=C(C)C)C=C6)C2=O (stereo not given),inactive,–
COc1cc2c(cc1OC)[C@@H]1C(=O)c3ccc4oc(C(C)C)cc4c3OC1CO2 (stereo not given in full),inactive,–
O=c1oc2ccccc2c(O)c1Cc1c(O)c2ccccc2oc1=O,inactive,–
CC(=O)OC1CC(OC(C)=O)[C@]2(C)C(CC(OC(C)=O)[C@]3(C)C2CC[C@@]2(C)C(c4ccoc4)C[C@H]4O[C@]432)C1(C)C (stereo not given in full),inactive,–
N#CC(C#N)=Cc1ccc(O)c(O)c1,inactive,–
CC(C)=CCCC1(C)C=Cc2c(O)c3c(c(CC=C(C)C)c2O1)OC12C(=CC4CC1C(C)(C)OC2(C/C=C(/C)C(=O)O)C4=O)C3=O (stereo not given),50.1 µM (active),–
CCC(C)C(=O)c1c(O)c(C)c2oc3c(C)c(O)c(C(=O)C(C)CC)c(O)c3c2c1O (stereo not given),inactive,–
CN(C)CCc1c[nH]c2cccc(O)c12,inactive,–
CCc1cccc(C)c1N(C(=O)CCl)C(C)COC (stereo not given),inactive,–
O=C(N[C@H]1N=C(c2ccccc2F)c2cccc3c2N(CC3)C1=O)c1cc2ccccc2[nH]1,inactive,–
CC(=O)Oc1c2c(c(CC=C(C)C)c3c1C(=O)C1=CC4CC5C(C)(C)OC(C/C=C(\C)C(=O)O)(C4=O)[C@]15O3)OC(C)(CCC=C(C)C)C=C2 (stereo not given in full),44.7 µM (active),–
O=S(=O)(O)c1cc(O)ccc1O,inactive,–
CC(C)CCCC1(C)C=Cc2c(O)c3c(c(CCC(C)C)c2O1)OC12C(CC4CC1C(C)(C)OC2(CCC(C)C(=O)O)C4O)C3=O (stereo not given),70.8 µM (active),–
O=S(=O)(O)C(F)(F)C(F)(F)C(F)(F)C(F)(F)F,inactive,–
CN[C@H]1C[C@@H](N)[C@H](O)[C@@H](O[C@@H]2O[C@H](CO)[C@H](O)[C@@H]3OC4(O[C@H]23)O[C@H](C(N)CO)[C@H](O)[C@H](O)[C@H]4O)[C@@H]1O (stereo not given in full),inactive,–
N#C/C(=C/c1ccc(O)c(O)c1)C(N)=S,inactive,–
CC(Cc1ccc2c(c1)OCO2)NO (stereo not given),inactive,–

Structure (SMILES),Potency,"activity change, negative = inhibition"
CCOC(=O)C1(c2ccccc2)CCCN(C)CC1 (stereo not given),inactive,–
ClCCN(CCCl)/C(=C\c1ccccc1)c1ccnc2ccccc12,inactive,–
CC(C)(C)c1cc(O)ccc1O,inactive,–
CC(C)C1C(=O)N2CCC[C@H]2[C@]2(O)O[C@](NC(=O)[C@@H]3C=C4c5cccc6[nH]cc(c56)C[C@H]4N(C)C3)(C(C)C)C(=O)N12 (stereo not given in full),inactive,–
O=C1C(I)=CC(=C(c2cc(I)c(O)c(I)c2)c2ccccc2C(=O)O)C=C1I,39.8 µM (active),–
O=S(=O)(O)C(F)(F)C(F)(F)C(F)(F)C(F)(F)C(F)(F)C(F)(F)C(F)(F)C(F)(F)F,35.5 µM (active),–
O=[N+]([O-])c1ccc(F)c([N+](=O)[O-])c1,inactive,–
Nc1ccccc1C(=O)O,inactive,–
CC(C)=CCCC1(C)C=Cc2c(O)c3c(c(CC=C(C)C)c2O1)OC12C(=CC4CC1C(C)(C)OC2(C/C=C(/C)C(=O)O)C4O)C3=O (stereo not given),63.1 µM (active),–
COP(=S)(OC)Oc1ccc(S(N)(=O)=O)cc1,inactive,–
CN(CCC(N)CC(=O)NC1C=CC(n2ccc(N)nc2=O)OC1C(=O)O)C(=N)N (stereo not given),inactive,–
O=C1OC(c2ccc(O)c(S(=O)(=O)O)c2)(c2ccc(O)c(S(=O)(=O)O)c2)c2c(Br)c(Br)c(Br)c(Br)c21,14.1 µM (active),–
O=[N+]([O-])c1cc(I)c(O)c(I)c1,inactive,–
O=C1C(Cl)=C(Cl)C(=O)C(Cl)=C1Cl,39.8 µM (active),–
O=C(Oc1ccccc1)N1CCC2(CC1)CCN(C(c1ccccc1)c1ccccc1)CC2,inactive,–
O=c1oc2ccccc2c(O)c1C(c1ccccc1O)c1c(O)c2ccccc2oc1=O,inactive,–
O=c1oc2ccccc2c(O)c1C(CC(O)c1ccc(-c2ccc(Br)cc2)cc1)c1ccccc1 (stereo not given),100 µM (active),–
CC(C)C[C@H]1C(=O)N2CCC[C@H]2[C@]2(O)O[C@](NC(=O)[C@@H]3C[C@@H]4c5cccc6[nH]cc(c56)C[C@H]4N(C)C3)(C(C)C)C(=O)N12,inactive,–
CCOCN(C(=O)CCl)c1c(C)cccc1CC,inactive,–
N#CN,inactive,–

Structure (SMILES),Potency,"activity change, negative = inhibition"
CCC(=O)O[C@H]1[C@@H](N2CCCCC2)C[C@H]2[C@@H]3CC[C@H]4C[C@H](OC(C)=O)[C@@H](N5CCCCC5)C[C@]4(C)[C@H]3CC[C@@]21C,inactive,–
Oc1cc2c(cc1O)[C@H]1c3ccccc3CN[C@H]1CC2,inactive,–
O=[N+]([O-])c1cc(O)c(O)c([N+](=O)[O-])c1,79.4 µM (active) and inactive,–
COc1cc(CC(C)N)cc(OC)c1OC (stereo not given),inactive,–
C[N+](C)(C)CCOC(=O)C(O)(c1ccccc1)c1ccccc1,inactive,–
Cn1cccc1-c1cccnc1,inactive,–
NC(=O)[C@H](Cc1ccccc1)NC(=O)[C@H](Cc1c[nH]c2ccccc12)NC(=O)[C@@H]1CCCN1C(=O)[C@@H](N)Cc1ccc(O)cc1,–,5.24% [at 15.3 µM] (inactive)
O=C1CC[C@@]2(O)C3Cc4ccc(O)c5c4C2(CCN3CC2CC2)[C@H]1O5 (stereo not given in full),inactive,–
Cl.Cl.Cl.Cl.Cl.Cl.N.N.N.N.NNNNN.NNNNN.O.O.[Ru].[Ru].[Ru],89.1 µM (active),–
CCOC(=O)[C@]12Cc3cc(OC)ccc3[C@H]1N(Cc1ccccc1)C(=O)c1cc(F)c(F)cc12,inactive,–
O=CN1CC2CC(C1)c1cccc(=O)n1C2 (stereo not given),inactive,–
CC1Cc2ccccc2CN1 (stereo not given),inactive,–
N#C/C(=C\c1ccc(O)c(O)c1)C(N)=S,89.1 µM (active),–
CC[C@]1(O)CC(O[C@@H]2CC(N(C)C)C(O)C(C)O2)c2c(cc3c(c2O)C(=O)c2c(O)cccc2C3=O)C1C(=O)OC (stereo not given in full),inactive,–
CNc1ccccc1C(=O)O,inactive,–
O=c1ccc2cc(OC3OC(CO)C(O)C(O)C3O)c(O)cc2o1 (stereo not given),inactive,–
CC(=O)O.CC(=O)O.[Cd],inactive,–
CC(CC(C#N)(c1ccccc1)c1ccccc1)N(C)C (stereo not given),inactive,–
O=[N+]([O-])c1ccc(O)c([N+](=O)[O-])c1,inactive,–
O[C@@H]1CCCC[C@@H]1N1CCC(c2ccccc2)CC1,inactive,–
